Anthrax LF inh2 – blocks Bacillus anthracis lethal factor protease. multiplex microsphere protease cleavage assay, LF. inhibition, % at 10 µM. 0.12% of 360,000 active. AID 588501; note: plate controls were buffer without enzyme for full effect and enzyme alone for no effect
BoNT A protease – BoNT A light chain protease inhibition. inhibition, % at 10 µM. AID 588499. multiplex microsphere protease substrate cleavage, flow cytometry. 0.17% of 360,000 active; note: plate controls were buffer without enzyme for full effect and enzyme alone for no effect
Bead autofluor – compound fluorescence in toxin protease inhibitor counterscreen; compound autofluorescence counterscreen, microsphere flow cytometry; active compounds read high; fluorescence intensity (no concentration beside the values); 3.1% of 360,000 active; AID 624483; in the data active = fluorescence intensity above about 16000; inconclusive = no clear call, values can overlap the other calls
BoNT-F LC inh – blocks Botulinum neurotoxin F light chain protease; Multiplex microsphere protease cleavage assay, flow cytometry; inhibition, % at 10 µM; 0.22% of 360,000 active; AID 588497; in the data active = inhibition above about 35%, passing the limit was not always enough; inconclusive = no clear call, values can overlap the other calls; note: plate controls were buffer without enzyme for full effect and enzyme alone for no effect
MazEF act – MazEF (E. coli) toxin RNase activation | 0.32% of 350,000 active | P0AE70 | FAM/BHQ RNA-DNA oligo cleavage fluorescence, 5 h | AID 504720 | activation, % at 20 µM; in the data active = activation above about 50%
Target sequence (P0AE70 whole entry, looked up): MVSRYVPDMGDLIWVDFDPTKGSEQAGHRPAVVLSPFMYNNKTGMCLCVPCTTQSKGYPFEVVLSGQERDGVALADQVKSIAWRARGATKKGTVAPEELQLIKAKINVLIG
* marks the source's active call; other numbers are inactive results; ? = inconclusive; / = no result shown; + = active, no number. Rows were chosen to be rich in hits. Some 3.6% of all compounds tested hit in one or more screens of this group. Cut-off read from the data, not from the text of the source, unless noted: active = inhibition above about 30%; inconclusive = no clear call, values can overlap the other calls; inactive = below that.

SMILES | Anthrax LF inh2 | BoNT A protease | Bead autofluor | BoNT-F LC inh | MazEF act
Cc1ccc2c(c1)N(C(=O)CCC(=O)N1CCCCC1)CCO2 | 0 | 0 | 5542 | 1 | 3
O=C(c1ccc(S(=O)(=O)N2CCOCC2)cc1)N1CCCc2ccccc21 | 2 | -2 | 17398* | -3 | -5
COc1ccc(-n2cccc2C=O)cc1 | -1 | -1 | 2784 | -5 | -8
Cc1ccc(C)c(NC(=O)CNS(=O)(=O)c2ccccc2)c1 | -1 | ? | 16924* | -3 | -3
O=C(CSc1nc2ccccc2n1CC(=O)N1CCCC1)Nc1nccs1 | -1 | -1 | 23314* | -2 | -2
CCCCSc1nnc(CCCCCNC(=O)OC(C)(C)C)o1 | -4 | -1 | 16992* | -2 | 5
CC(=O)Nc1ccc(S(=O)(=O)NCCC(=O)NNC(=O)c2ccncc2)cc1 | -2 | -1 | 6074 | -1 | -1
CCC(=O)N(CCC(c1ccco1)c1ccccc1OC)Cc1cccs1 (configuration not stated) | -1 | 0 | 23755* | 0 | 5
O=C(CCNc1n[nH]c(=O)[nH]c1=O)N1CCOCC1 | -1 | ? | 22002* | 0 | -6
O=C(N/N=C/C=C/c1ccc2c(c1)OCO2)C(O)c1ccccc1 (configuration not stated) | 18 | -2 | 3186 | ? | 2
O=C(c1cc(-c2cccnc2)nc2ccccc12)N1CCC2(CC1)OCCO2 | -10 | 2 | 19594* | -2 | 6
CNc1nc(NCc2ccc(N(C)C)cc2)c2sccc2n1 | -7 | 0 | 3368 | -7 | /
CC(C)CC1NC(=O)N(CC(=O)Nc2cccc(Br)c2)C1=O (configuration not stated) | -5 | 0 | 2944 | -8 | 0
Cc1cc(N2CCCC2)nc2ccccc12 | -9 | 0 | 3315 | 2 | -11
COc1ccc(-n2c(/C=C(\C)O)nc(=O)c3c(C)cc(C)nc32)cc1 | 1 | 1 | 22184* | 1 | -2
C/C=C/Cn1c(SC)nc2c1c(=O)[nH]c(=O)n2C | 0 | 2 | 4529 | 28 | 4
CC(=O)c1ccc(NC(=O)CCc2c(C)nc3ncnn3c2C)cc1 | 0 | 0 | 5617 | -2 | 1
O=C(CCNC(=O)c1ccc(Br)o1)NC1CCCC1 | -2 | ? | 16174* | 0 | 0
O=[N+]([O-])c1cc2cccnc2c2ncccc12 | / | / | / | / | -1
COc1ccc(NC(=O)CCCC(=O)OCC(F)(F)C(F)F)cc1 | -2 | 2 | 9108 | 0 | 2
O=C(Nc1cccc(C(F)(F)F)c1)c1ccc2nc(N3C(=O)CCC3=O)sc2c1 | -2 | 1 | 22304* | 2 | 3
CCOC(=O)CSc1nc2cc(C)cc(C)c2cc1C#N | 5 | 4 | 2678 | 7 | 25
CC(C)c1nc2oc3c(NCC4CCCO4)ncnc3c2c2c1COC(C)(C)C2 (configuration not stated) | -4 | 1 | 22704* | -1 | 10
CC1CCCN(C(=O)c2cc(F)c(F)cc2Cl)C1 (configuration not stated) | -4 | 2 | 22587* | -5 | 9
CCN(CC)c1ccc(C=Nc2ccc(C)cc2C)c(O)c1 | 23 | 37* | 4378 | 7 | -3
SMILES | Anthrax LF inh2 | BoNT A protease | Bead autofluor | BoNT-F LC inh | MazEF act
CC1(C)CC(=O)C(C(C2=C(O)CC(C)(C)CC2=O)c2cccc(O)c2)C(=O)C1 (configuration not stated) | -2 | ? | 20599* | -4 | 3
Oc1ccc(CCNc2ncnc3ccc(Cl)cc23)cc1 | -2 | 0 | 5929 | 0 | 1
Cc1noc(C)c1COc1cccc(C(=O)OC(C)C(=O)Nc2ccc3c(c2)OCO3)c1 (configuration not stated) | 0 | 4 | 19670* | 0 | -8
Fc1ccc(Oc2cnc3ccccc3n2)cc1 | 2 | 0 | 2246 | 0 | 2
CC1CCN(CC(=O)N2CCN(c3ccccc3)CC2)CC1 | -8 | 1 | 3399 | 21 | 14
CSC1=N/C(=C\c2ccccc2)C(=O)N1C | -11 | 3 | 21913* | 3 | -2
N#C/C(=C\c1cn(CCOc2ccccc2)c2ccccc12)C(=O)NCc1cccs1 | 3 | 0 | 2777 | -3 | 59*
O=C(O)C1(Cc2nc3ccccc3[nH]2)CCCC1 | 2 | -2 | 2927 | 10 | -12
Nc1c(N(CCC2=CCCCC2)C(=O)c2ccccc2F)c(=O)[nH]c(=O)n1Cc1ccccc1 | -15 | -1 | 3221 | -3 | 2
Cc1ccccc1-c1noc(N)c1C#N | 0 | -1 | 23456* | -5 | -11
CC(C)(C)C(=O)NC1(C(F)(F)F)N=C2SCCN2C1=O (configuration not stated) | 3 | 0 | 3282 | -9 | -3
Cc1nc(N2CCN(c3ccccc3)CC2)nc2c1C(=O)CCC2 | -3 | 1 | 22851* | 0 | -3
Cc1ccc(S(=O)(=O)CCC(=O)OCC(=O)NC(=O)c2ccccc2)cc1 | -38 | -154 | 40297* | -244 | 1
COCCn1c(=S)[nH]c2cc(C(=O)NC3CCCCCC3)ccc2c1=O | 2 | 0 | 3556 | 1 | -5
O=C1c2cccnc2C(=O)N1C1CCCCC1 | -1 | 2 | 21393* | 2 | 3
CCOC(=O)c1ccc(N2C(=O)c3n[nH]c(C)c3C2c2ccc(OC)c(OC)c2)cc1 (configuration not stated) | 1 | ? | 19224* | 4 | -3
Cc1sc2ncn(CC(=O)N3CCCCC3)c(=O)c2c1C | -1 | 0 | 2259 | -1 | 5
CCn1c(=O)cc(OCC(=O)Nc2ccc(OC)c(OC)c2)c2ccccc21 | 0 | 0 | 2067 | -2 | -8
CCC(=NCc1cccnc1)c1c(O)n(C2CCCCC2)c(=O)[nH]c1=O | -4 | 0 | 20661* | 0 | 1
CCOc1ccccc1NC(=O)c1ccc(S(=O)(=O)N(C)c2ccccc2)cc1 | -13 | 0 | 3483 | -8 | 0
CN1CCN(S(=O)(=O)c2ccc(N3CCN(c4ccccc4Cl)CC3)nc2)CC1 | 1 | -1 | ? | -10 | 0
C/C(=C1/SC(=S)N(CCC(=O)O)C1=O)c1ccc(O)cc1 | 2 | 0 | 2529 | -3 | 0
CCN(CC)C(=O)C1CCCN(Cc2ccc3c(c2)OCO3)C1 (configuration not stated) | -6 | 0 | 2466 | 4 | -2
CCCS(=O)(=O)c1nnnn1-c1cccc(OC)c1 | -1 | 1 | 19154* | 0 | -3
Cc1ccc(C(=O)COc2nc(C)cc(C)c2C#N)cc1 | 0 | -1 | 22443* | -3 | -5
CC1(C)CC(NC(=O)C23CCC(C)(C(=O)C2)C3(C)C)CC(C)(C)N1 (configuration not stated) | 2 | 4 | 21112* | 4 | 0
CCOC(=O)CSc1nc2c(sc(=S)n2Cc2ccco2)c(=O)n1-c1ccc(F)cc1 | -5 | ? | 16594* | -5 | -3
CC1(C(=O)NC(=S)N(CCC#N)c2ccccc2)CC1(Cl)Cl (configuration not stated) | -7 | 3 | 21445* | 4 | 8
CC(C)C[C@H]1CN([C@@H](Cc2ccccc2)CN2CCC[C@H]2CN2C(=O)C(=O)NC[C@@H]2Cc2ccc(O)cc2)C(=O)C(=O)N1CC1CCCCC1 | -1 | -1 | 4225 | -8 | /
Cc1ccc(CNC(=O)CCn2nc(-c3ccc(Cl)cc3)ccc2=O)cc1 | -2 | 2 | 18881* | 0 | -2
